Assay outcomes as filed in PubChem BioAssay.
Compounds with a hit are over-represented: about 18% of the library has one in this group of screens.
LDHA inh = LDHA (human) enzyme inhibition; purified LDHA, NADH/diaphorase-resazurin fluorescence; hits give low values; activity change, % (values are at about 110 or 230 µM); actives 0.15% (n = 480,000); in the data active = activity change below about -30%; inconclusive = mostly about -25% to -30%;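 note: plate controls were DMSO wells for no effect and wells without enzyme for full effect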
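Resorufin fluorescence (ex540/em590), read at 0 and 20 min after diaphorase/resazurin addition, reports the NADH left after a 5 min room-temperature reaction of 2 nM human LDH5 with 0.06 mM NADH and 0.2 mM pyruvate.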
TDP1 cell noCPT = qHTS for Inhibitors of human tyrosyl-DNA phosphodiesterase 1 (TDP1): qHTS in cells in absence of CPT. Potency, µM (titrated, usually from 46.2 µM), inactives show top-dose activity change, negative = growth inhibition, most hits filed as inhibitors. DT40 Tdp1-/- hTDP1 cells, no CPT, ATP luminescence, 48 h. AID 686978, 2013. actives 15% (n = 420,000); note: potency is the fitted concentration of half-maximal effect; nearly all actives have a fitted effect of over 55% in size
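Readout: luminescence from CellTiter-Glo after 30 min in the dark at RT. Cells: DT40 Tdp1-/- with stable hTDP1, 400/well. Exposure: compounds alone, ≥48 hr, 37 °C.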
VP16 counter = Gal4-VP16 reporter inhibition counter-screen; Potency, µM (titrated, usually from 53.6 µM), for inactives: at the top dose activity, negative = inhibition, usual class: inhibitors; Drosophila S2 Gal4-VP16 UAS-luciferase, luminescence, 20 h; actives 3.5% (n = 310,000);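 note: Gal4-VP16 expression switched on by copper sulfate through the metallothionein promoter; potency is the fitted concentration of half-maximal effect; nearly all actives have a fitted effect of over 50% in size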
IL1B secr inh = inhibitors of inflammasome signaling (IL-1 beta secretion); THP-1 LPS/ATP IL-1B secretion, AlphaLISA, 16 h; hits give low values; activity change, % at 57.5 µM; actives 4.7% (n = 360,000); in the data active = activity change below about -50%; inconclusive = mostly about -30% to -49%
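Secreted IL-1B measured by AlphaLISA bead assay after 16 h compound exposure of THP-1 cells; compounds (final up to 57.5 uM) added 1 h before LPS (250 ng/mL) and ATP (1.25 mM) stimulation; lower signal means less secretion.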
DT40 TDP1 CPT = growth inhibition of DT40 Tdp1-/-;hTDP1 cells with camptothecin (screen for TDP1 inhibitors). actives 12% (n = 420,000). Potency, µM (doses to about 46.2 µM), for inactives: at the highest dose activity change, negative = growth inhibition, hits mostly inhibitors. chicken DT40 Tdp1-/-;hTDP1 cells + 20 nM CPT, ATP luminescence, 48 h; note: potency is the fitted concentration of half-maximal effect; nearly all actives have a fitted effect of over 55% in size
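Chicken DT40 Tdp1-/- cells complemented with human TDP1, 400 cells/well, exposed to compounds plus 20 nM camptothecin for at least 48 h at 37 C; viability read as ATP content by CellTiter-Glo luminescence.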
RORg inh = ROR gamma (mouse) transcription inhibition. Drosophila S2 Gal4-RORgamma UAS-luciferase reporter, 20 h. Potency, µM (series often up to 53.6 µM), inactives show top-dose activity change, negative = inhibition, usual class: inhibitors. actives 5.4% (n = 310,000); note: potency is the fitted concentration of half-maximal effect; nearly all actives have a fitted effect of over 60% in size
Target sequence (P51450 whole entry, looked up, the tested form may be a part): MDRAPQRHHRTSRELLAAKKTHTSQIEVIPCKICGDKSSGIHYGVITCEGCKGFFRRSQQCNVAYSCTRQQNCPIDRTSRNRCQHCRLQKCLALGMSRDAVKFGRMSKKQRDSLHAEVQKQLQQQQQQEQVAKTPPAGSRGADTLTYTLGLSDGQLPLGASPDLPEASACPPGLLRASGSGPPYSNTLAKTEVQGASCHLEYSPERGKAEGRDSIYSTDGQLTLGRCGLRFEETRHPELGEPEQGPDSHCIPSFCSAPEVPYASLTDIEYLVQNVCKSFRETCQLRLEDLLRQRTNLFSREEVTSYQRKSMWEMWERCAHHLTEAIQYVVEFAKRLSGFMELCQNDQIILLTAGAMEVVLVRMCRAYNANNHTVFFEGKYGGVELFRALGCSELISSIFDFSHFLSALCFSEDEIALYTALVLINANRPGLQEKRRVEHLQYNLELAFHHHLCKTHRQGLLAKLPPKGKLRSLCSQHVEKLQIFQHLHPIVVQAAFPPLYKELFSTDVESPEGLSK
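In this cell-based reporter format, copper sulfate (700 uM final) drives Gal4–ROR gamma fusion expression from a metallothionein promoter in Drosophila Schneider cells; compounds preincubated 1 hr, reporter read after 20 hr at ambient temperature.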
An asterisk follows results filed as active; ? = inconclusive; . = no result given; [ ] = another dose, or the depositor's remark. Unless noted, calls come from the whole dose curve; as a rule, active = well fitted curve in the direction sought with a large enough effect; inconclusive = small, poorly fitted or top-dose-only effect, or another doubt; inactive = no such curve, though single readings can be large; an effect the other way counts as inactive or inconclusive. Unless noted, % is set by controls: 0 for no effect and ±100 for the full control effect.

SMILES	LDHA inh	TDP1 cell noCPT	VP16 counter	IL1B secr inh	DT40 TDP1 CPT	RORg inh
CC(OC(=O)c1nn(C)c(=O)c2ccccc12)C(=O)N1CCCc2ccccc21 (configuration not stated)	-7.5	.	.	.	.	.
O=C1CCCC2=C1C(c1ccsc1)CC(=O)N2c1ccc(C(F)(F)F)cc1 (configuration not stated)	6.9	.	.	.	.	.
Cc1ccc(C(C)(C)C)c(OCC(=O)NCCc2nc3ccccc3[nH]2)c1	-2.9	7.31µM*	.	.	13µM*	.
O=C(Nc1ccc(S(=O)(=O)N2CCCC2)cc1)c1ccc(Cl)nc1	-1.7	?	.	1.2	?	.
O=C(N/N=C/c1cccs1)c1ccc2nc[nH]c2c1	-7.7	-4.7%	-4.0%	-5.2	17.4%	13.2%
COc1nc(C)ccc1-c1noc(-c2cccs2)n1	-10.4	9.2%	?	-2.6	-4.2%	1.78µM*
COC(=O)N1CCN(c2ccc(Cl)c(Cl)c2)CC1	-3.1	?	?	-7.0	?	-12.8%
COc1cccc(/C(=N/O)C2CC2c2ccc(Cl)cc2)c1 (configuration not stated)	1.9	-17.3%	-8.0%	-88.4*	5.5%	14.3%
Cc1ccc(C(=O)N2CCN(c3ccccn3)CC2)cc1	-8.0	-18.6%	6.8%	22.7	-1.4%	0.8%
COc1ccccc1Oc1coc2cc(OC(=O)c3cccs3)ccc2c1=O	-7.7	.	.	.	.	.
O=C(Oc1ccc(N(Cc2cccs2)C2=NS(=O)(=O)c3ccccc32)cc1)c1ccc(Cl)cc1	-3.0	18.4µM*	-3.4%	-2.2	?	?
Cc1nn(Cc2c(Cl)cccc2Cl)c(C)c1NC(=O)CCCn1nc([N+](=O)[O-])c(Cl)c1C	-4.4	20.6µM*	-20.3%	-6.9	?	?
COCCCn1c(=N)c(C(N)=S)cc2c(=O)n3cccc(C)c3nc21	-2.4	23.1µM*	.	-68.2*	18.4µM*	.
COc1ccc(NC(=O)C2CCC(C(C)(C)C)CC2)cc1S(=O)(=O)N1CCOCC1 (configuration not stated)	5.6	?	.	35.1	20.6µM*	.
Clc1ccc2c(c1)C(C1=NCCN1)c1ccccc1CS2 (configuration not stated)	-5.7	5.8µM*	-5.3%	-11.7	6.51µM*	1.6%
COc1ccc(S(=O)(=O)N2CCCC(c3cc(C(=O)NCc4cccnc4)no3)C2)cc1 (configuration not stated)	-4.1	?	.	3.3	23.1µM*	.
Cc1ccc2nc3c(cc(C(=O)NCc4ccccc4)c(=N)n3CCCn3ccnc3)c(=O)n2c1	1.7	?	.	?	?	.
CCC(OC(=O)C1=Cc2ccccc2OC1)C(=O)NCc1ccco1 (configuration not stated)	-2.8	25.9µM*	1.3%	2.3	-28.1%	35.5%
CCOC(=O)c1ccc2ncc(C(=O)OCC)c(NCCCO)c2c1	0.9	.	.	.	.	.
O=C(COCC(=O)N1CCN(c2ccccc2)CC1)NCc1ccc2c(c1)OCO2	-1.1	.	.	.	.	.
C/C(CS(=O)(=O)c1ccccc1)=N\O	-5.1	-10.0%	-4.5%[10 µM]	4.5	2.5%	8.0%
O=C(O)CCC(=O)NNC(=O)COc1ccc2ccccc2c1Br	-7.6	5.1%	-3.9%	2.7	-0.1%	-18.5%
